Laboratory results: PMC7862700, “An all-to-all approach to the identification of sequence-specific readers for epigenetic DNA modifications on cytosine”

Legend:
Test in all cases: DAPPL (digital affinity profiling via proximity ligation, sequencing); 10 mM Tris-HCl pH 7.5, 50 mM NaCl, 1 mM DTT, 4% glycerol, room temperature, 30 min; GST-TFs on glutathione beads, 16-mer random dsDNA library, 0.1% formaldehyde crosslink after washing; high values mean tight binding
Settings in all cases: protein: recombinant; tags: N-terminal GST; dsDNA, one strand shown
[1] = target: T1, FLI1 (Homo sapiens, UniProt Q01543 1-452)
T1 sequence: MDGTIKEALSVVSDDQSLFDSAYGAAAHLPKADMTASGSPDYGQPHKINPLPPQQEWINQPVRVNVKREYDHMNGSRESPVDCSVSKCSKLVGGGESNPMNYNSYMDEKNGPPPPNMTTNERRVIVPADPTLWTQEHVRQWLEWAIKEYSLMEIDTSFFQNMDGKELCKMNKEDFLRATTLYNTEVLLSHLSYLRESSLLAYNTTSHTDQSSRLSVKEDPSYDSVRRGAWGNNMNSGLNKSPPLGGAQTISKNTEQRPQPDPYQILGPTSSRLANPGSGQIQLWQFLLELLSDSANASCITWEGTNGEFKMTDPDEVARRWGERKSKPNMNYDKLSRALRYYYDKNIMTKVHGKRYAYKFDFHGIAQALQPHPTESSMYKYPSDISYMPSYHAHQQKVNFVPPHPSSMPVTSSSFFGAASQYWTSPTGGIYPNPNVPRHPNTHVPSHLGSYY
Outline: (§1)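 Beads coated with glutathione captured GST-fused human transcription factors that had been expressed in yeast, and the factors were then given DNA barcodes and pooled with a tag-only sample. The pools were incubated with 200 nmole of a random double-stranded 16-mer DNA library in Tris/NaCl/DTT/glycerol buffer for 30 min at room temperature, washed, crosslinked with 0.1% formaldehyde and proximity-ligated with BsaI/T4 ligase at 37 °C for 1 h. PCR amplification and Illumina NextSeq500 sequencing came last. Binding signal is each hexamer's read frequency for a factor divided by its frequency for the tag-only sample.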

[2] = target: T2, ELK1 (Homo sapiens, UniProt P19419 1-428)
T2 sequence: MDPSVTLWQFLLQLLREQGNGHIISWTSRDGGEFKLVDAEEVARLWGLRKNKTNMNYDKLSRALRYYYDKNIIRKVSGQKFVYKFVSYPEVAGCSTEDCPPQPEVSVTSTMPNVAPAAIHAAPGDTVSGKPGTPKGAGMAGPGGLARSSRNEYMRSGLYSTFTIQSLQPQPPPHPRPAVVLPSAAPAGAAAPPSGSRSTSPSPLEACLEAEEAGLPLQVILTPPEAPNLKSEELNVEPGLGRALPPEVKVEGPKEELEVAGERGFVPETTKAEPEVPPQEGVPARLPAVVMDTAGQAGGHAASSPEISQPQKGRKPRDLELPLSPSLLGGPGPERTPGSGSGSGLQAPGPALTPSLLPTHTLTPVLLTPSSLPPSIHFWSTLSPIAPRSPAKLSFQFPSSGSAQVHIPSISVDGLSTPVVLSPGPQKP
Outline: as §1

[3] = target: T3, GABPA (Homo sapiens, UniProt Q06546 1-454)
T3 sequence: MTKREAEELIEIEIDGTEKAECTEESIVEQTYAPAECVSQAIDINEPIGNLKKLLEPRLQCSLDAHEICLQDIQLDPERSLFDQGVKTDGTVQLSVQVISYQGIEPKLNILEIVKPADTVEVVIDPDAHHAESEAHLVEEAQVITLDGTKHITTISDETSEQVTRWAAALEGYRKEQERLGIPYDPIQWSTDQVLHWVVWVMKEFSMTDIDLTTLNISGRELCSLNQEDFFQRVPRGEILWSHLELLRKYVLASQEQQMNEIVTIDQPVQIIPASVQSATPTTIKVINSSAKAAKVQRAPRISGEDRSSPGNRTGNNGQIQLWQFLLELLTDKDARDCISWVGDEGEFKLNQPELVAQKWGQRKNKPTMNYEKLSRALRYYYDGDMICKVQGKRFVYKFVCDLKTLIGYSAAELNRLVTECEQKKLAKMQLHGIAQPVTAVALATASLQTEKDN
Outline: as §1

[4] = target: T4, ERG (Homo sapiens, UniProt P11308 1-479)
T4 sequence: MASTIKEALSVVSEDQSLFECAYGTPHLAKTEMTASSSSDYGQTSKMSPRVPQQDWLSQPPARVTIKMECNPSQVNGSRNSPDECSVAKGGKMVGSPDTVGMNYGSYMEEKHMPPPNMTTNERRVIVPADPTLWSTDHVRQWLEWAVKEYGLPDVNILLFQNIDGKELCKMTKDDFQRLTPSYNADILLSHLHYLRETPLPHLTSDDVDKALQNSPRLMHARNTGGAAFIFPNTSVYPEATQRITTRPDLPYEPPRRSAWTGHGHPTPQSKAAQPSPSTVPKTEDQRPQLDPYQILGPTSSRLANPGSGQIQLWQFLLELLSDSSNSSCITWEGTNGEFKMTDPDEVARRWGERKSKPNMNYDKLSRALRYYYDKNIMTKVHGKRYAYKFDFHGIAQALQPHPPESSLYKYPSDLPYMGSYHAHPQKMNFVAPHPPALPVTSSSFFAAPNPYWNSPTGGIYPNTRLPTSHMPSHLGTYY
Outline: as §1

[5] = target: ELF1 (Homo sapiens, UniProt P32519 1-619)
ELF1, sequence (P32519 whole entry): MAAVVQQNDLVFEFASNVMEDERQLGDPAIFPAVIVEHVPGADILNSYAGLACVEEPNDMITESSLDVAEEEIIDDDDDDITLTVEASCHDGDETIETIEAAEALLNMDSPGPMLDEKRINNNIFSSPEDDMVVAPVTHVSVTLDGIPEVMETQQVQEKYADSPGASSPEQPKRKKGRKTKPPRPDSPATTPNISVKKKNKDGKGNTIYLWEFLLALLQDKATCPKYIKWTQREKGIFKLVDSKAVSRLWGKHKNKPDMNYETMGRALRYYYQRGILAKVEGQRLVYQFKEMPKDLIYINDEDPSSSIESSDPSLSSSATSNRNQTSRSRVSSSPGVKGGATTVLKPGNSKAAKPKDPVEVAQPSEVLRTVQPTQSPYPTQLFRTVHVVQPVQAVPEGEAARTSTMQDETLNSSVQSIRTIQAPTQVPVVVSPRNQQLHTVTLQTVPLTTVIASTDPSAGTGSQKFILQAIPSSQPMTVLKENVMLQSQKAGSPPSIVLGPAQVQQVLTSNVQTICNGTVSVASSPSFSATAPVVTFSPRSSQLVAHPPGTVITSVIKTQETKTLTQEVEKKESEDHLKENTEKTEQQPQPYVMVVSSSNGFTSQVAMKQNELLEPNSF
Outline: as §1

[6] = target: T5, EHF (Homo sapiens, UniProt Q9NZC4 1-300)
T5 sequence: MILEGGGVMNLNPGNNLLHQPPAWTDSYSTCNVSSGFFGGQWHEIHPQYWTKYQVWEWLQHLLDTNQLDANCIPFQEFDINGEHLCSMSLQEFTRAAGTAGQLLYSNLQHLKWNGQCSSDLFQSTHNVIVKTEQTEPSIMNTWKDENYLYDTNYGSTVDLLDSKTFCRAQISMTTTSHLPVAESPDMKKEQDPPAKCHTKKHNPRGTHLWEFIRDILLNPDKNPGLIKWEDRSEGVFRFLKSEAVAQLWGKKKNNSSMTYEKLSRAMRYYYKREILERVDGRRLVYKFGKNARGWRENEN
Outline: as §1

[7] = target: SPI1 (Homo sapiens, UniProt P17947 1-270)
Outline: as §1

[8] = target: SPIB (Homo sapiens, UniProt Q01892 1-262)
SPIB, sequence (Q01892 whole entry): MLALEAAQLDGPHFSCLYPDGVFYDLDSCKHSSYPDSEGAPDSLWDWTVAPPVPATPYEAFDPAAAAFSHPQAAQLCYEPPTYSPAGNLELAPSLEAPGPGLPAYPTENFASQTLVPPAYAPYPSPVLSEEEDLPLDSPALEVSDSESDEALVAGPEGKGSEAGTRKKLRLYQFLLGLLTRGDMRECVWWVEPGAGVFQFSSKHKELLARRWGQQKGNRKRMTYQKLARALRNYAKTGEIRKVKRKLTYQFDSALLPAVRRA
Outline: as §1

[9] = target: T6, ELK3 (Homo sapiens, UniProt P41970 1-407)
T6 sequence: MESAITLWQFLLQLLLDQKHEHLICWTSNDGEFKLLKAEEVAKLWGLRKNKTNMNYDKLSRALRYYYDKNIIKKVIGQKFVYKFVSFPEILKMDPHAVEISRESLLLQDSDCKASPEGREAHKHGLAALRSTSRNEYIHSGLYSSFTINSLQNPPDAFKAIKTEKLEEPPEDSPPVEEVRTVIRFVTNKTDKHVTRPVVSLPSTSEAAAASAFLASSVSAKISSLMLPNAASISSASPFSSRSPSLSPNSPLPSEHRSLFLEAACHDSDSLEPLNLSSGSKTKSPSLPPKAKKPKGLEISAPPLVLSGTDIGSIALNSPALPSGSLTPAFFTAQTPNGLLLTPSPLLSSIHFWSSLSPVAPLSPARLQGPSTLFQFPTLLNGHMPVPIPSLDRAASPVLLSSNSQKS
Outline: as §1

[10] = target: T7, FEV (Homo sapiens, UniProt Q99581 1-238)
T7 sequence: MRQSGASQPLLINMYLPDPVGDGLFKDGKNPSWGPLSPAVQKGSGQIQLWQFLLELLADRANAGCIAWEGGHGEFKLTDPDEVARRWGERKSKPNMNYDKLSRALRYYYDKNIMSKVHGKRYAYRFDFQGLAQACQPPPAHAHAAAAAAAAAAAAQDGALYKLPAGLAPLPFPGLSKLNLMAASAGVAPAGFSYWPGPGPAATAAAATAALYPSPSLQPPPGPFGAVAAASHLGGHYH
Outline: as §1

[11] = target: ETV5 (Homo sapiens, UniProt P41161 1-510)
ETV5, sequence (P41161 whole entry): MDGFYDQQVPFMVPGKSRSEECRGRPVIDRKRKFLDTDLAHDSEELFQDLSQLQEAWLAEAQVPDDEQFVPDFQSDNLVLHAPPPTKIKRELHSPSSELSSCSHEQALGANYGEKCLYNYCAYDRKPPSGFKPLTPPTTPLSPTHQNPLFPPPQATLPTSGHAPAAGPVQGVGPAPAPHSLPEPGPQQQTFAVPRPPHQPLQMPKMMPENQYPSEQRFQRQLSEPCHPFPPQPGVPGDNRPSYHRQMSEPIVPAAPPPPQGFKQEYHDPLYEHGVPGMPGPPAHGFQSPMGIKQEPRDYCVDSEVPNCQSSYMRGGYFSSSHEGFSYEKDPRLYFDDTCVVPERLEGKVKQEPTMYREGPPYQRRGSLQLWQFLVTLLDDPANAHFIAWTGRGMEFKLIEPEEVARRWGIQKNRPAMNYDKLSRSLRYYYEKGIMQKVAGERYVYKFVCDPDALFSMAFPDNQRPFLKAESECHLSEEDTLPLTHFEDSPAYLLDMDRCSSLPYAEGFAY
Outline: as §1

[12] = target: T8, SPIC (Homo sapiens, UniProt Q8N5J4 1-248)
T8 sequence: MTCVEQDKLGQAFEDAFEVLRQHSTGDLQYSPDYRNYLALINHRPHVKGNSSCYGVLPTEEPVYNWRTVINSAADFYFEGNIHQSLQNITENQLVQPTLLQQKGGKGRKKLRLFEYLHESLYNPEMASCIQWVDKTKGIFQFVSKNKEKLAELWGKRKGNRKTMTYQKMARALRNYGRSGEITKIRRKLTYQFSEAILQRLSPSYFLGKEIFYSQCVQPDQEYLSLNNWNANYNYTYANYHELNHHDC
Outline: as §1

[13] = target: ELF4 (Homo sapiens, UniProt Q99607 1-663)
ELF4, sequence (Q99607 whole entry): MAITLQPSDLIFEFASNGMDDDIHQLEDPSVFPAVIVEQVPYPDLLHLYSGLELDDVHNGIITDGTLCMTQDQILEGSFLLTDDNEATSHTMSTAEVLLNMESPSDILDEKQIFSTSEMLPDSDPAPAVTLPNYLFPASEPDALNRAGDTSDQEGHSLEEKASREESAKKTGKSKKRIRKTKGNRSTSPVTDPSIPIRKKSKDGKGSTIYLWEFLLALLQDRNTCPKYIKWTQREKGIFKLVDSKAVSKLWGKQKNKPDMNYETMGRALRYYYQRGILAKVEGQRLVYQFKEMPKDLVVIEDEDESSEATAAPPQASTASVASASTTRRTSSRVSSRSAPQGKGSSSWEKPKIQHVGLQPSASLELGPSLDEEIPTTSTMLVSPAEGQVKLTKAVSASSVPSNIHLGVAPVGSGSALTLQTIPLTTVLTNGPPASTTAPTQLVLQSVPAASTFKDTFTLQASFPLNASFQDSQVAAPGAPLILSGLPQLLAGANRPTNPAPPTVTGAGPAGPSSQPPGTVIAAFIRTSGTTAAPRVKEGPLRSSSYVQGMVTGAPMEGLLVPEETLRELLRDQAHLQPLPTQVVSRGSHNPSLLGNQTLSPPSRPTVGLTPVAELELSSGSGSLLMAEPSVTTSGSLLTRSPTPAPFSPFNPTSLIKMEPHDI
Outline: as §1

[14] = target: T9, ELK4 (Homo sapiens, UniProt P28324-2 1-405)
T9 sequence: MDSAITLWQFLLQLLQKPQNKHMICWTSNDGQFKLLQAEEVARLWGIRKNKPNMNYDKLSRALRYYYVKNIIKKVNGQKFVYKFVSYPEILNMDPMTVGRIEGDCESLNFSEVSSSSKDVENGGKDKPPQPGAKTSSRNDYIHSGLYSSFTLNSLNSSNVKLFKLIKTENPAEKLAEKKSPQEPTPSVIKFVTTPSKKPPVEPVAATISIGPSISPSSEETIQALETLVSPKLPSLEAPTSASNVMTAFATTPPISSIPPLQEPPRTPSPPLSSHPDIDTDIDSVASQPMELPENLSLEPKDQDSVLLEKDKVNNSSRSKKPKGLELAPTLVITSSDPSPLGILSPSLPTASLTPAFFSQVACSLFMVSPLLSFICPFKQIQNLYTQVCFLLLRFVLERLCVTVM
Outline: as §1

[15] = target: T10, ETV2 (Homo sapiens, UniProt O00321 1-342)
T10 sequence: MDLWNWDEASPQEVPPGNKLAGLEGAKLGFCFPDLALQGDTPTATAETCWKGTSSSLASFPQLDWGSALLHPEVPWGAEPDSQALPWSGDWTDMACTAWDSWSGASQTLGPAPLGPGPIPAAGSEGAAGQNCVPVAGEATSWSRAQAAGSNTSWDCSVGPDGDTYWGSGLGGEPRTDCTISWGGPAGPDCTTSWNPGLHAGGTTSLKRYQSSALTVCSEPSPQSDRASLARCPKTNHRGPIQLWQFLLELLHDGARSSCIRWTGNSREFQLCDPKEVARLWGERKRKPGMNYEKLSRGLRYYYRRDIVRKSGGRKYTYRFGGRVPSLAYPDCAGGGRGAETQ
Outline: as §1

[16] = target: T11, ELF3 (Homo sapiens, UniProt P78545 1-371)
T11 sequence: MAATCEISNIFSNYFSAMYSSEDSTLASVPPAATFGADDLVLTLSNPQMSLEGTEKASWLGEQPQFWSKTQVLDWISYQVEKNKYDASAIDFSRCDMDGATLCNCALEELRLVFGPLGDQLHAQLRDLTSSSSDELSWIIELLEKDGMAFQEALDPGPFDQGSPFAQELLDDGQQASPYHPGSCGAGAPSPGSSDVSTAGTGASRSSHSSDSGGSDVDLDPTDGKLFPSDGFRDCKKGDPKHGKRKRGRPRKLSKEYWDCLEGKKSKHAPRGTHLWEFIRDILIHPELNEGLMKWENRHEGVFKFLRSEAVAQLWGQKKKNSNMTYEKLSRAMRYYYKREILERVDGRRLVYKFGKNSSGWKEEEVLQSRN
Outline: as §1

[17] = target: ETV1 (Homo sapiens, UniProt P50549 1-477)
ETV1, sequence (P50549 whole entry): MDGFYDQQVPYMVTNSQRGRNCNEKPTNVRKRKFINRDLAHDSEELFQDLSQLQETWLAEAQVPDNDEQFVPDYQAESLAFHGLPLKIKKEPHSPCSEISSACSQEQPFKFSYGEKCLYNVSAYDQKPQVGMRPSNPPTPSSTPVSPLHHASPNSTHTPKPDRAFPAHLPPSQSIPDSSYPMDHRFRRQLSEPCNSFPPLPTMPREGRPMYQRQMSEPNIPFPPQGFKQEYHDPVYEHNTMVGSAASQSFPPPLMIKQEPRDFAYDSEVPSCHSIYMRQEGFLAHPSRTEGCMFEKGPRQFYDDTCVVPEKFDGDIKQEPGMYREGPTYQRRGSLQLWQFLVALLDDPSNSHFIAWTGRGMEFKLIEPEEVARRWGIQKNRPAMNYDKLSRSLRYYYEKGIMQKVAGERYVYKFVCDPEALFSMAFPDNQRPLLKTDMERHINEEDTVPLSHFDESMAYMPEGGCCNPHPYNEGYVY
Outline: as §1

GGAAGC
binding signal [1]: 1.5 fold enrichment (6-mer frequency, TF over GST control) | binding signal [2]: 1.64 fold enrichment (6-mer frequency, TF over GST control) | binding signal [3]: 1.45 fold enrichment (6-mer frequency, TF over GST control) | binding signal [4]: 1.85 fold enrichment (6-mer frequency, TF over GST control) | binding signal [5]: 1.39 fold enrichment (6-mer frequency, TF over GST control) | binding signal [6]: 1.68 fold enrichment (6-mer frequency, TF over GST control) | binding signal [7]: 1.74 fold enrichment (6-mer frequency, TF over GST control) | binding signal [8]: 1.63 fold enrichment (6-mer frequency, TF over GST control) | binding signal [9]: 1.77 fold enrichment (6-mer frequency, TF over GST control) | binding signal [10]: 1.74 fold enrichment (6-mer frequency, TF over GST control) | binding signal [11]: 1.79 fold enrichment (6-mer frequency, TF over GST control) | binding signal [12]: 1.39 fold enrichment (6-mer frequency, TF over GST control) | binding signal [13]: 1.4 fold enrichment (6-mer frequency, TF over GST control) | binding signal [14]: 1.43 fold enrichment (6-mer frequency, TF over GST control) | binding signal [15]: 1.54 fold enrichment (6-mer frequency, TF over GST control) | binding signal [16]: 1.48 fold enrichment (6-mer frequency, TF over GST control) | binding signal [17]: 1.82 fold enrichment (6-mer frequency, TF over GST control)
